Source: PubChem BioAssay (NCATS)
Inconclusive results are not listed. Active and inactive are the calls of the source. Calls follow the shape of the dose curve; as a rule, active = well fitted inhibition curve with a large enough effect; inconclusive = small, poorly fitted or top-dose-only effect; inactive = flat fitted curve, though single readings scatter.

Experiments:
Test in all cases: qHTS profiling for inhibitors of Plasmodium falciparum proliferation (AID 504749); also: nearly all actives have a fitted effect of over 60% in size
Conditions in all cases: P. falciparum in erythrocytes, SYBR Green DNA, 72 h; series mostly up to 28.7 µM
AA1029 = system: AA1029
Outline: (§1)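 Infected RBCs, 0.3% parasitemia/2.5% Hct final; cpd 72 h, 37 C, 5% CO2; lysis buffer with saponin/triton/SYBR Green I, o/n RT dark; FI 485/535; norm. to artemisinin (0.29 uM) and DMSO.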

ATS95 = system: ATS95
Outline: as §1

C2A = system: C2A
Outline: as §1

CP211 = system: CP211
Outline: as §1

CP215 = system: CP215
Outline: as §1

CP217 = system: CP217
Outline: as §1

CP250 = system: CP250
Outline: as §1

CP252 = system: CP252
Outline: as §1

CP256 = system: CP256
Outline: as §1

CP269 = system: CP269
Outline: as §1

CP325 = system: CP325
Outline: as §1

CP329 = system: CP329
Outline: as §1

FAB9 = system: FAB9
Outline: as §1

N140 = system: N140
Outline: as §1

P93_24 = system: P93_24
Outline: as §1

PAD = system: PAD
Outline: as §1

PC15 = system: PC15
Outline: as §1

PC26 = system: PC26
Outline: as §1

SC27B = system: SC27B
Outline: as §1

TAB165 = system: TAB165
Outline: as §1

Measured: Potency
Potency is read from the fitted curve at half-maximal effect.

O=C(CC1NCCC[C@H]1O)Cn1cnc2cc(Br)c(Cl)cc2c1=O (stereo not given in full)
active: AA1029 1000 nM | ATS95 2000 nM | C2A 3160 nM | CP211 3380 nM | CP215 3790 nM | CP217 3160 nM | CP250 2820 nM | CP252 1120 nM | CP256 3160 nM | CP269 2690 nM | CP325 3380 nM | CP329 3380 nM | FAB9 1000 nM | N140 3160 nM | P93_24 1410 nM | PAD 2240 nM | PC15 891 nM | PC26 3790 nM | SC27B 11200 nM | TAB165 1000 nM
